The nature of assay [1]: NCI Yeast Anticancer Drug Screen. Data for the rad50 strain (AID 155).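 Also: 0% = growth of vehicle-only cultures of the same strain.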 The following applies: S. cerevisiae rad50 strain growth inhibition; at 50.0 µM; active compounds read high. A digest of the protocol: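 DNA repair mutant yeast, compound exposure, growth read-out; inhibition is taken relative to vehicle.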
Assay [2] is described as follows: NCI Yeast Anticancer Drug Screen. Data for the mec2-1 strain (AID 157). The following applies: S. cerevisiae mec2-1 strain, at 50.0 µM, active compounds read high. A digest of the protocol:
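Strain: mec2-1 (DNA repair/cell cycle alteration). Compound exposure, then growth measured; inhibition expressed relative to vehicle.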

The nature of assay [3]: NCI Yeast Anticancer Drug Screen. Data for the sgs1 mgt1 strain (AID 161).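 Also: 0% = growth of cultures given vehicle only.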 The following applies: S. cerevisiae sgs1 mgt1 strain, at 50.0 µM, active compounds read high. A digest of the protocol:
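Read-out: growth inhibition vs vehicle controls. Cells: mutant yeast strain deficient in DNA damage repair.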

A short description of assay [4]: NCI Yeast Anticancer Drug Screen. Data for the cln2 rad14 strain (AID 165).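 Also: 0% = growth equal to vehicle treated cultures.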 The conditions noted are these: S. cerevisiae cln2 rad14 strain, at 50.0 µM, active compounds read high. A digest of the protocol:
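Compounds are applied to the cln2 rad14 yeast strain, and growth is then compared with that of vehicle-treated cultures to give inhibition.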

A short description of assay [5]: NCI Yeast Anticancer Drug Screen. Data for the bub3 strain (AID 167). The following applies: S. cerevisiae bub3 mutant strain, at 50.0 µM, active compounds read high. A digest of the protocol:
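In this screen, a yeast mutant lacking normal mitotic checkpoint function is challenged with compound. Relative growth versus vehicle gives the inhibition value.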

The nature of assay [6]: NCI Yeast Anticancer Drug Screen. Data for the mlh1 rad18 strain (AID 175). The conditions noted are these: S. cerevisiae mlh1 rad18 strain growth inhibition; at 50.0 µM; active compounds read high. A digest of the protocol:
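Read-out is yeast growth inhibition, calculated against vehicle-only controls. The compound was applied to a strain engineered with DNA damage repair alterations.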

This is part of a sample that, as a whole, favours compounds with a hit. Of some 79,000 tested, about 15% had one in any assay. Unmarked numbers belong to inactive results. Activity calls are given as the source filed them. Rule as the data show it: active = growth inhibition above about 70%; inactive = the rest.

Turning to `Cc1cc2[nH]c3c(C#N)c(OC(=O)N(C)C)c(-c4ccccc4)c(=O)n3c2cc1C`, the growth inhibition in assay [1] was -8.75%; in assay [2] it was 9.5%; in assay [3] it was -7.85%; in assay [4], -7.15%; in assay [5], 1.9%; in assay [6] it was 1.6%.
Consider `[CH3][Sn]([CH3])([Br])[CH2]CCCBr`, for which the growth inhibition in assay [1] was 98.9% (active); in assay [2] it was 99.5% (active); in assay [3] it was 99.4% (active); in assay [4], 98.7% (active); in assay [5], 99.1% (active); in assay [6] it was 99.3% (active).
In the case of `c1ccc(P2(c3ccccc3)=NSN=S=N2)cc1`, the growth inhibition in assay [1] was -4.75%; in assay [2], -8.7%; in assay [3] it was -8.65%; in assay [4], -16.6%; in assay [5], 1.35%; in assay [6] it was -1.45%.
For the compound `Cc1cc(F)ccc1[As](=O)(O)O`, the growth inhibition in assay [1] is -0.55%; in assay [2], -1.95%; in assay [3], -3.25%; in assay [4] it was -17.9%; in assay [5] it was 5%; in assay [6] it was 3.25%.
For the compound `O=NNc1cnc2ccccc2n1`, the growth inhibition in assay [1] was 48.5%; in assay [2] it was -0.25%; in assay [3] it was -9.75%; in assay [4] it was -5.4%; in assay [5], -38.2%; in assay [6], 12.2%.
`CN(C)C(=O)Oc1ccc(Cl)cc1Cl`: the growth inhibition is 9.2% in assay [1]; 18.1% in assay [2]; -5.8% in assay [3]; -7.3% in assay [4]; -9.35% in assay [5]; 32.6% in assay [6].
Consider `CCCCCCCCCCCCCC(=O)O.[Pb]`, for which the growth inhibition in assay [1] is -4.8%; in assay [2], 7.35%; in assay [3], -5.9%; in assay [4] it was -0.65%; in assay [5] it was -12.7%; in assay [6], 5%.
Turning to `CCOC(=O)CN(Cc1ccccc1)Cc1c(C(=O)c2ccccc2)c2ccccc2n1C(=O)c1ccccc1`, the growth inhibition in assay [1] is 3.75%; in assay [2], -11.8%; in assay [3] it was -10.9%; in assay [4], -75.2%; in assay [5] it was -16.6%; in assay [6] it was -18.6%.
For the compound `O=C1OC(Br)c2ccccc21` (stereo not given), the growth inhibition was -11.4% in assay [1]; -27.7% in assay [2]; -8% in assay [3]; 7% in assay [4]; -20.1% in assay [5]; -7.65% in assay [6].
`O=C(O)c1cc(Cl)nc(Cl)c1`: the growth inhibition in assay [1] was -2.1%; in assay [2], 22%; in assay [3], 2.05%; in assay [4] it was -26.2%; in assay [5], 17.4%; in assay [6] it was -14.8%.
For `[CH3][Sb]1([Br])[CH2]CC[CH2]1`, the growth inhibition in assay [1] was 6.8%; in assay [2], 15.2%; in assay [3], 5.85%; in assay [4] it was -1.6%; in assay [5], -11.8%; in assay [6], 3.05%.
In the case of `C[C@]12CC[C@H]3[C@@H](CC[C@]4(O)C[C@@H](O)CC[C@]34CO)[C@@]1(O)CC[C@@H]2C1=CC(=O)OC1`, the growth inhibition in assay [1] was -6.1%; in assay [2], -23.1%; in assay [3] it was -17.6%; in assay [4], 0.45%; in assay [5], 1.35%; in assay [6], -16.9%.
For the compound `O=C(c1ccccc1)c1c(CC(O)c2ccccc2)n(C(=O)c2ccccc2)c2ccccc12` (stereo not given), the growth inhibition in assay [1] was 10.6%; in assay [2], -20.1%; in assay [3] it was -14.3%; in assay [4], -67.2%; in assay [5] it was -22.9%; in assay [6], -13.9%.
In the case of `COc1cc2c(cc1O)CC1c3c(cc(O)c(OC)c3-2)CCN1C` (stereo not given), the growth inhibition is 1.55% in assay [1]; -8.45% in assay [2]; -10.8% in assay [3]; -15.8% in assay [4]; -26.1% in assay [5]; 2.85% in assay [6].
Turning to `CCOC(=O)C(C)(Br)CC` (stereo not given), the growth inhibition is -19.4% in assay [1]; -3.25% in assay [2]; -17.4% in assay [3]; -81.4% in assay [4]; -22.1% in assay [5]; -7.8% in assay [6].
Take `CC1CN=C(Nc2ccc(F)cc2F)S1` (stereo not given): the growth inhibition in assay [1] is -9.1%; in assay [2], -8.6%; in assay [3], -65.7%; in assay [4], -24.4%; in assay [5], 12.5%; in assay [6], -36.6%.
`ClCCN(CCCl)c1ccc(CCCCN2CCCCC2)cc1`: the growth inhibition was 20.2% in assay [1]; 23.2% in assay [2]; 21.2% in assay [3]; 14.2% in assay [4]; 19.2% in assay [5]; 47% in assay [6].
`CCCCC(CC)COP(=S)(S)OCC(CC)CCCC.[Sn]` (stereo not given): the growth inhibition in assay [1] was -7.7%; in assay [2] it was -10.4%; in assay [3], -6.5%; in assay [4] it was -46.9%; in assay [5], 13.8%; in assay [6] it was -7.7%.
`CCOC(=O)OC1(c2ccccc2)CCN(C)CC1`: the growth inhibition in assay [1] was -12.2%; in assay [2], 5.75%; in assay [3] it was -4.55%; in assay [4], 34.3%; in assay [5], 21.4%; in assay [6] it was 21.4%.
Regarding `Oc1c(Cl)cc(Cl)cc1C1N(Cc2ccc(N(CCCl)CCCl)cc2Cl)CCCN1Cc1ccc(N(CCCl)CCCl)cc1Cl`, the growth inhibition in assay [1] is -0.6%; in assay [2], 15.6%; in assay [3], 18.6%; in assay [4], -6%; in assay [5] it was -4%; in assay [6], 18%.

(Values after PubChem BioAssay (NCI).)
